Measured values as given in PubChem BioAssay AID2014 (Sanford-Burnham Center for Chemical Genomics, 2009).
Screen size: about 290,000 compounds; about 3,000 (1%) were called active. How the calls were made is not given here. The list comes from a sample in which actives are over-represented; it also holds similar structures and randomly drawn compounds.

Target: Polyadenylate-binding protein 1 (Homo sapiens) (UniProt P11940)
Test: blockers of PABP interaction with poly(A) – biochemical, fluorescence polarization, uHTS, primary screen (AID 2014);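 further: calls also rest on retests at 20 µM and on dose response follow-up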
Details: PABP-poly(A) RNA binding, stronger effect = higher value

Polyadenylate-binding protein 1 (Homo sapiens), sequence (P11940 whole entry, looked up): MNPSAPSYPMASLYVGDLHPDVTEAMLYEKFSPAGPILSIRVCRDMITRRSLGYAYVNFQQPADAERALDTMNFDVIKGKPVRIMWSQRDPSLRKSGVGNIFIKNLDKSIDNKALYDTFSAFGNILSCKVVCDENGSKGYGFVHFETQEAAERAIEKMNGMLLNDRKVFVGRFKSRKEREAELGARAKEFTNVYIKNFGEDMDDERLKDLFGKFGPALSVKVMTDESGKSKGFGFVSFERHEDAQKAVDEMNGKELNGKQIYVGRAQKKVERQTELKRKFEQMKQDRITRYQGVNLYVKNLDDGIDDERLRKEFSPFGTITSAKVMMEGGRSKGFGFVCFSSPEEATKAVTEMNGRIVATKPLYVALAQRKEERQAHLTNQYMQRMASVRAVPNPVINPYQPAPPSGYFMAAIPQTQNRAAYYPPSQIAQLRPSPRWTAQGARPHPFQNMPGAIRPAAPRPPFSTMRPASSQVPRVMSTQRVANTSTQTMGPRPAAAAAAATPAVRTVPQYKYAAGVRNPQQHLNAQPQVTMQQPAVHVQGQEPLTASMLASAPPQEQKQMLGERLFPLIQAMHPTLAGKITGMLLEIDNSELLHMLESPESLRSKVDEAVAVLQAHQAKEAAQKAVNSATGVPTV

Row | Compound | inhibition (at 35 µM) | inhibition (confirmation repeats, at 20 µM) [%]
1 | Cc1c(C(=O)N2CCN(c3ccc(F)cc3)CC2)oc2c1C(=O)CCC2 | 5.7% (inactive) | 
2 | Fc1cccc(Cl)c1CSc1ccc(-c2ccco2)nn1 | -6.6% (inactive) | 
3 | CCOC(=O)C(Cc1ccccc1)NC(=O)CCC(=O)c1ccc(OC)cc1 (stereo not drawn) | -2.7% (inactive) | 
4 | Cc1ccc(-c2nc(-c3ccncc3)no2)c(C)c1 | 9.6% (inactive) | 
5 | CC(C)(C)C(=O)OCc1nc(-c2ccc(O)c(O)c2)cs1 | 10% (inactive) | 
6 | CCOc1ccccc1NC(=O)Cc1cccs1 | 4.2% (inactive) | 
7 | Cc1ccc(N=C2NC(=O)/C(=C/C=C/c3ccco3)S2)cc1C | -2.9% (active) | 92
8 | Cc1cc(C)n2nc(SCC(N)=O)nc2n1 | 51.5% (active) | 81.1
9 | O=C(NC1CCCC1)C1CC(=O)N(c2ccc(F)cc2)C1 (stereo not drawn) | -2.5% (inactive) | 
10 | CC(=O)NC(Cc1ccc(F)c(F)c1)C(=O)NC1CCN(C(=O)c2ccc(C)cc2)CC1 (stereo not drawn) | 1.9% (inactive) | 
11 | S=C(NCc1ccc2c(c1)OCO2)NCc1ccco1 | 2.5% (inactive) | 
12 | CCCCOC(=O)Cn1c(=O)n(CC(=O)OCCCC)c2cc(C)ccc21 | -8.1% (inactive) | 
13 | CN1CCCC(OC(=O)COc2ccc(Br)cc2)C1 (stereo not drawn) | 0.4% (active) | 55
14 | CCc1nnc(NC(=O)Cc2cccs2)s1 | 10.4% (inactive) | 
15 | CC(C)c1ccccc1OCC(O)CN(CC(O)COc1cccc2ccccc12)C(C)C (stereo not drawn) | 5.7% (inactive) | 
16 | CCOC(=O)CC1COCCN1C(=O)c1cc(COc2ccc(F)c(F)c2)on1 (stereo not drawn) | 1.8% (inactive) | 
17 | CCCS(=O)(=O)N1CCN=C1SCc1cccc(F)c1 | -1.7% (inactive) | 
18 | CC(C)[C@H](NC(=O)N1CC(=O)Nc2ccccc21)C(=O)N[C@@H](Cc1c[nH]c2ccccc12)C(=O)O | -3.1% (inactive) | 
19 | COc1ccc(-n2ncc3c2CC(C)(C)CC3NC(=O)CCc2c(C)noc2C)cc1 (stereo not drawn) | 9.7% (inactive) | 
20 | Cc1ccc(C(=O)COC(=O)CCN2C(=O)C3C4CCC(C4)C3C2=O)cc1C (stereo not drawn) | -12.4% (inactive) | 

Row | Compound | inhibition (at 35 µM) | inhibition (confirmation repeats, at 20 µM) [%]
21 | COc1ccc(-c2csc(Nc3ccc(O)cc3)n2)cc1 | 6.1% (inactive) | 
22 | CC(=O)NS(=O)(=O)c1ccc2c(c1)Cc1cc(S(=O)(=O)NC(C)=O)ccc1-2 | 6% (inactive) | 
23 | O=C1c2ccccc2S(=O)(=O)N1Cc1c(F)cccc1Cl | 5.7% (inactive) | 
24 | COc1ccc(S(=O)(=O)Nc2ccc(F)cc2)c(C)c1C | -4.6% (inactive) | 
25 | CCCC(=O)N1CCc2[nH]c3ccccc3c2C1 | 14.1% (inactive) | 
26 | CCC(CC)c1nnc(NC(=O)/C=C/c2ccco2)s1 | 10% (inactive) | 1.7
27 | Cc1ccc(CCCOC(=O)C[N+]2(C)CCCC2)cc1 | 2.4% (inactive) | 
28 | Cn1c(=O)oc2cc(S(=O)(=O)NCCC(=O)NCc3ccccc3Cl)ccc21 | 1% (inactive) | 
29 | CCN1C(=O)/C(=c2\s/c(=C3\Sc4ccccc4N3C)c(=O)n2C)N(C)C1=S | -6.7% (inactive) | 
30 | O=C(CNC(=O)c1ccc(Br)o1)NCC1CCCO1 (stereo not drawn) | -3.6% (inactive) | 
31 | C[N+]1(CCNC(=O)/C=N/O)CCCCC1 | 63.4% (active) | 
32 | O=c1[nH]c(=S)[nH]c2[nH]c(=S)[nH]c12 | 91.1% (active) | 
33 | CS(=O)(=O)c1ccc2c(c1)SC1=NC(=O)/C(=C/c3ccco3)C(=N)N12 | 91% (active) | 
34 | COc1cccc(NC(=O)N2CCC(NC(=O)C(Cc3cccc(C)c3)NC(C)=O)CC2)c1 (stereo not drawn) | 2.7% (inactive) | 
35 | O=C(NCc1ccccc1)C1CCN(C(=O)Cc2ccccc2)CC1 | 0% (inactive) | 
36 | COc1ccc(Cl)cc1NC(=O)CCS(=O)(=O)c1ccc(Br)cc1 | 54.8% (active) | 
37 | O=C(O)c1ccc(-n2nc(-c3ccccc3)c3ccccc3c2=O)cc1 | 8.1% (inactive) | 
38 | CCOC(=O)c1c(S(=O)(=O)Nc2ccc(CN3CCC(C)CC3)cc2)c(C)n(C)c1C | -2.2% (inactive) | 
39 | CCOc1ccc(N(CC)S(=O)(=O)c2cccc3nsnc23)cc1 | 51% (inactive) | 37.2
40 | CCCCOC(=O)c1[nH]c(C)c(C(=O)OC)c1C | -3.8% (inactive) | 

Row | Compound | inhibition (at 35 µM) | inhibition (confirmation repeats, at 20 µM) [%]
41 | O=C(c1cc(-c2ccc(O)cc2)on1)N1CCOCC1 | 2.9% (inactive) | 
42 | O=c1[nH]c(SCc2ccccc2)nnc1-c1ccccc1 | 62.5% (inactive) | -3.1
43 | Cc1cc(C)n(CCC(=O)N2CCN(S(=O)(=O)c3ccc(C)c(C)c3)CC2)n1 | -7.6% (inactive) | 
44 | CCNc1c(NS(=O)(=O)c2ccc(C3CCCCC3)cc2)c(=O)oc2ccccc12 | 2.8% (inactive) | 
45 | Cc1nc2c(c(=O)n1Cc1ccco1)c1nc3ccccc3nc1n2Cc1ccccc1 | 57.3% (active) | 
46 | CCc1nnc(NC(=O)/C=C/c2ccc(C)o2)s1 | 4.4% (active) | 56.5
47 | CN1C(=O)/C(=C\c2ccc(-c3ccccc3)o2)SC1=S | 19.8% (inactive) | 
48 | COc1ccccc1C(=O)Nc1ccnn1C1CCN(C(=O)C(C)(C)C)CC1 | 8.7% (inactive) | 
49 | Cc1ccc(SCCSc2ncccn2)cc1 | 8.3% (inactive) | 
50 | CCn1c(=S)sc2c(=O)n(CC(=O)Nc3ccc(OC)cc3)c(C)nc21 | -6.5% (inactive) | 
51 | CCOc1ccc(NC(=O)c2cccc3c2C(=O)N(CC2CCCO2)C3)cc1 (stereo not drawn) | -7.6% (inactive) | 
52 | CCOc1cc(/C=N/Nc2cc(C)nc3ccc(C)cc23)ccc1O | -6.9% (inactive) | 
53 | Cc1cc(=O)[nH]c(SCc2cc(Cl)ccc2OC(F)F)n1 | 0.2% (inactive) | 
54 | COc1ccc(C(=O)C2CCCN(C(=O)c3cc(C)on3)C2)cc1F (stereo not drawn) | -11.7% (inactive) | 
55 | COc1cccc(Nc2ncccc2C(=O)O)c1 | 11.9% (inactive) | 
56 | Cc1ccc(C)c(SCc2nc3sc(C(=O)O)c(C)c3c(=O)[nH]2)c1 | -4% (inactive) | 
57 | Cc1cccc(C)c1NC(=O)CSc1nc2c([nH]1)c(=O)n(C)c(=O)n2C | 1% (inactive) | 
58 | O=C(CC(=O)Nc1ccc(Cl)c(Cl)c1)N/N=C/c1ccc(O)cc1 | 51.1% (active) | 59.9
59 | O=C(NNS(=O)(=O)c1ccccc1)c1cnn(-c2ccc(Cl)cc2)c1C(F)(F)F | 11.5% (active) | 102
